Source: PubChem BioAssay
Shown are actives, neighbours in structure and some others; about 10% of the full set was active somewhere.
PNC inhibitor = High Content Assay for Compounds that inhibit the Assembly of the Perinucleolar Compartment | PC3M PTB-GFP, PNC prevalence imaging, 16 h; hits give low values | 3.1% of 140,000 active | activity change (PNC), negative = inhibition, % at 10 µM;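 active = readout at or below -70, meaning at least 70% loss of cells showing the perinucleolar compartment, a nuclear body marking cancer cells; inconclusive = readout between -30 and a set limit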;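 also: plate controls were DMSO wells for no effect and camptothecin positive control wells for full effect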
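Read-out is percentage of cells bearing a perinucleolar compartment, from automated 20x imaging of fixed, Hoechst-stained PC3M PTB-GFP cells. Cells were seeded 4 h, then exposed 16 h to compound (23 nl of library stock) in duplicate plates.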
HPGD inh = qHTS Assay for Inhibitors of HPGD (15-Hydroxyprostaglandin Dehydrogenase) | 4.3% of 150,000 active | Potency, µM, for the others: at the top dose activity change, negative = inhibition, hits mostly inhibitors | AID 894, 2007 | 15-hydroxyprostaglandin dehydrogenase [NAD(+)] (Homo sapiens), P15428 | purified HPGD, NADH fluorescence kinetic, PGE2 substrate; also: potency is read from the fitted curve at half-maximal effect
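20 nM HPGD preincubated 15 min at room temperature with compound in 50 mM Tris-HCl pH 8, 0.01% Tween 20. Started with 1 mM NAD+ and 30 uM prostaglandin E2; NADH fluorescence (360/450 nm) read 5 times over 30-s intervals, last minus first.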
LMNA splice mod = qHTS Assay for Modulators of Lamin A Splicing. AID 1487, 2009. HeLa LMNA splicing GFP/RFP minigene ratio, 48 h. 0.01% of 200,000 active. Potency, µM (titrated, usually from 46.1 µM), without a hit: at the highest dose ratio change, negative = inhibition, usual class: inhibitors; active = well fitted inhibition curve with a large enough effect in the signal ratio, with a control signal flat, not every such curve was filed as active; inconclusive = small, poorly fitted or top-dose-only effect, or effect the other way, or a change in a side signal; the % refers to the signal ratio; also: potency is read from the fitted curve at half-maximal effect
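S3 HeLa stable clones carrying a lamin A-EGFP splicing minigene plus DsRed2 were seeded at 600 cells/well in Opti-MEM with 2% FBS, pin-dosed and incubated 48 h at 37°C. Acumen cytometry (488 nm) gave the GFP/RFP total-intensity ratio.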
ALDH1A1 inh = qHTS Assay for Inhibitors of Aldehyde Dehydrogenase 1 (ALDH1A1). Purified ALDH1A1, NADH fluorescence, propionaldehyde substrate. Potency, µM (titrated, usually from 75.3 µM), for the others: top-dose activity, negative = inhibition, usual class: inhibitors. 7.3% of 220,000 active;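 also: potency is read from the fitted curve at half-maximal effect; plate controls were no enzyme wells and a reference inhibitor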
Target sequence (P00352 whole entry, looked up): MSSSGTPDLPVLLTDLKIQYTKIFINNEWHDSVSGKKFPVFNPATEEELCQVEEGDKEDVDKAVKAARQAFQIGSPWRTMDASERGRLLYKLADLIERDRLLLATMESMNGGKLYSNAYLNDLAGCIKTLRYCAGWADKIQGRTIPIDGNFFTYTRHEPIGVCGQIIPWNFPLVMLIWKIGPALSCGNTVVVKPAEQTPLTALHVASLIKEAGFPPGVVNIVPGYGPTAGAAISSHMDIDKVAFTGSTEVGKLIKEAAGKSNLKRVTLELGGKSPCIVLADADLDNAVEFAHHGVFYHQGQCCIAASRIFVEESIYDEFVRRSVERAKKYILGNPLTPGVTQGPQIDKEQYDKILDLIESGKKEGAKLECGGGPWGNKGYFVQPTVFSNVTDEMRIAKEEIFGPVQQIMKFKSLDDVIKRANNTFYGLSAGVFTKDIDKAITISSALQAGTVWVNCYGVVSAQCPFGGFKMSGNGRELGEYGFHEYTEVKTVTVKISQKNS
12-hLO inh = qHTS Assay for Inhibitors of 12-hLO (12-human lipoxygenase); 0.12% of 150,000 active; purified 12-hLO, xylenol orange hydroperoxide absorbance; AID 1452, 2008; Potency, µM (series often up to 57.1 µM), for inactives: at the top dose activity change, negative = inhibition, actives largely listed as inhibitors; Polyunsaturated fatty acid lipoxygenase ALOX12 (Homo sapiens), P18054; active = well fitted inhibition curve with a large enough effect; inconclusive = small, poorly fitted or top-dose-only effect; also: potency is read from the fitted curve at half-maximal effect; nearly all actives have a fitted effect of over 55% in size
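Hydroperoxide output read as Fe(III)-xylenol orange absorbance, 573-to-405 nm ratio, after 30 min reaction with 40 uM arachidonic acid. Enzyme: 150 nM purified human 12hLO, 15 min compound preincubation; 25 mM Hepes pH 7.0, room temperature.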
Active calls of the source: *; [ ] = another dose, or the depositor's remark. Unless noted, calls follow the shape of the dose curve; as a rule, active = well fitted inhibition curve with a large enough effect (not every such curve was filed as active); inconclusive = small, poorly fitted or top-dose-only effect, or another doubt; inactive = no such curve, though single readings can be large or run the other way. Unless noted, % is scaled to controls: 0 for no effect and ±100 for the full control effect.

CC1CCC(C(=O)NC(C(=O)N2CCN(c3ccccn3)CC2)C(C)C)CC1 (configuration not stated) was read as PNC inhibitor -114*, HPGD inh -24%, LMNA splice mod -1%, ALDH1A1 inh 5% and 12-hLO inh 2%.
For COc1cccc(NC=C2C(=O)OC3(CCCCC3)OC2=O)c1 the results were PNC inhibitor 22, HPGD inh -24%, LMNA splice mod inconclusive, ALDH1A1 inh 1.6µM* and 12-hLO inh -7%.
O=C1C2C3CCC(C3)C2C(=O)N1Cc1ccccc1 (configuration not stated) was read as PNC inhibitor 44, HPGD inh -12%, LMNA splice mod -3%, ALDH1A1 inh -46% and 12-hLO inh -6%.
Screening Cc1nn(CCC(=O)NNC(=S)Nc2ccc(Cl)cc2)c(C)c1[N+](=O)[O-] returned PNC inhibitor 115, HPGD inh -20%, LMNA splice mod -9%, ALDH1A1 inh 22µM* and 12-hLO inh 1%.
For COc1ccc(-c2nc3c(Br)c(N)c(Br)cc3o2)cc1 the results were PNC inhibitor -13, HPGD inh inconclusive, LMNA splice mod 9%, ALDH1A1 inh 14µM* and 12-hLO inh -10%.
For Cc1ccnc(NC(=O)C2CCN(S(=O)(=O)c3cccc4nsnc34)CC2)c1 the results were PNC inhibitor inconclusive, HPGD inh 2%, LMNA splice mod -5%, ALDH1A1 inh 6% and 12-hLO inh -2%.
For CSc1ccccc1-n1nnnc1SCC(=O)NCc1cccs1 the results were PNC inhibitor inconclusive, HPGD inh -11%, LMNA splice mod -5%, ALDH1A1 inh 16µM* and 12-hLO inh -6%.
Screening COc1cccc(N2CCN(C(=O)c3cnc4c(-c5ccc(F)cc5)c(C)nn4c3C)CC2)c1 returned LMNA splice mod -5%[46 µM].
Screening Cc1c(Cl)cccc1NC(=O)CSc1ncccc1C(=O)Oc1ccccc1Cl returned LMNA splice mod 9%[46 µM].
Screening CCOC(=O)C1=C(O)C(=O)N(Cc2ccccc2)CC1 returned ALDH1A1 inh -5%.
COc1ccc(C2C(C#N)=C(N)OC3=C2C(=O)CC(C)(C)C3)cc1Cn1nc(C)c([N+](=O)[O-])c1C (configuration not stated) was read as PNC inhibitor 5, HPGD inh 1%, LMNA splice mod 2%, ALDH1A1 inh 2% and 12-hLO inh -1%.
Screening CC(=O)OC1CCC23CC1(C)CCC2C(C)(C)CC3OC(C)=O (configuration not stated) returned HPGD inh -3%, LMNA splice mod -10%, ALDH1A1 inh 6% and 12-hLO inh -3%.
CO/N=C(\C(=O)N[C@@H]1C(=O)N2C(C(=O)O)=C(CSc3nc(=O)c(O)nn3C)CS[C@@H]12)c1csc(N)n1 was read as 12-hLO inh -4%.
For CCN1C(=O)C(CC(=O)Nc2ccc(OC)cc2)N(CCc2ccc(F)cc2)C1=S (configuration not stated) the results were LMNA splice mod inconclusive and ALDH1A1 inh 14µM*.
CCC(C)n1cnc2c(c1=O)c1nc3ccccc3nc1n2Cc1ccccc1OC (configuration not stated) was read as PNC inhibitor 19, HPGD inh -25%, LMNA splice mod 4%, ALDH1A1 inh inconclusive and 12-hLO inh -2%.
COc1ccc(OC)c(-n2c(CN3CCC(C(N)=O)CC3)nc3ccccc3c2=O)c1 was read as PNC inhibitor inconclusive, HPGD inh -8%, LMNA splice mod -10%, ALDH1A1 inh 20µM* and 12-hLO inh -2%.
COc1cc2[nH]c(=S)n(CC3CCCO3)c(=O)c2cc1OC (configuration not stated) was read as PNC inhibitor 20, HPGD inh -2%, LMNA splice mod -3%, ALDH1A1 inh 7.9µM* and 12-hLO inh -4%.
O=S(=O)(NC1CCCCC1)c1ccc(-c2csnn2)s1 was read as PNC inhibitor 7, HPGD inh 14µM*, LMNA splice mod -13%, ALDH1A1 inh -4% and 12-hLO inh -6%.
For N=c1c2c(n(Cc3ccc(Br)cc3)c3c1CCC3)CCCC2 the results were PNC inhibitor -123*, HPGD inh -1%, LMNA splice mod inconclusive, ALDH1A1 inh 0% and 12-hLO inh 2%.
`Cc1c(N2C(=O)c3ccc4c5c(ccc(c35)C2=O)CC4)c(=O)n(-c2ccccc2)n1C` gave PNC inhibitor -92*, HPGD inh inconclusive, LMNA splice mod -18%, ALDH1A1 inh inconclusive and 12-hLO inh -4%.
`O=[N+]([O-])c1cc2cccnc2c2ncccc12` gave ALDH1A1 inh 23%.
For CCN(CC)S(=O)(=O)c1ccc2c(c1)N(CC(=O)NCCCN1CCN(c3ccc(OC)cc3)CC1)C(=O)CO2 the results were LMNA splice mod 11%[46 µM].
`Cc1nn(-c2nnc(NC3CCCCC3)nn2)c(C)c1Br` gave PNC inhibitor -9, HPGD inh 16µM*, LMNA splice mod -8%, ALDH1A1 inh 14µM* and 12-hLO inh -4%.
`Cc1c(Cl)ccc2c(C(=O)NCCN3CCCCC3)cc(-c3ccccn3)nc12` gave ALDH1A1 inh 2%.
Screening S=C1N[C@H](c2ccccc2)N[C@H](c2ccccc2)S1 returned HPGD inh inconclusive, ALDH1A1 inh 3.2µM* and 12-hLO inh -4%[11.4 µM].
Cn1c(=O)c(-c2cccs2)nc2cnc(N3CCNCC3)nc21 was read as LMNA splice mod -12% and ALDH1A1 inh inconclusive.
For CC(=O)OCC1OC(Oc2cc(OC(C)=O)c3c(=O)cc(-c4ccc(OC(C)=O)c(OC(C)=O)c4)oc3c2)C(OC(C)=O)C(OC(C)=O)C1OC(C)=O (configuration not stated) the results were HPGD inh -19%, ALDH1A1 inh -2% and 12-hLO inh -1%.
COc1ccc(-n2nnnc2S(=O)(=O)CC(=O)N2CCCCC2)cc1 was read as PNC inhibitor -21, HPGD inh 14µM*, LMNA splice mod inconclusive, ALDH1A1 inh 6.3µM* and 12-hLO inh -7%.
`COCC(=O)N1CCc2nc(COc3ccccc3)c3c(c2C1)CO[C@@H](C)C3` gave HPGD inh -10%, LMNA splice mod 5%[9.22 µM], ALDH1A1 inh -1%[13.5 µM] and 12-hLO inh 5%[11.4 µM].
For Clc1cccc(Cl)c1COc1ccccc1CNn1cnnc1 the results were ALDH1A1 inh -6%.
`CCOC(=O)/C(C#N)=C1/CCCCCN1C` gave PNC inhibitor 9, HPGD inh -7%, LMNA splice mod -2%, ALDH1A1 inh -3% and 12-hLO inh -3%.
For COc1cc(C(=O)N2CCN(c3cc(Cl)ccc3Cl)CC2)cc(OC)c1OC the results were PNC inhibitor -88*, HPGD inh 1%, LMNA splice mod inconclusive, ALDH1A1 inh -7% and 12-hLO inh 5%.
For CC(C)c1ccc(CN(Cc2ccco2)c2cnc(S(C)(=O)=O)nc2C(=O)Nc2ccc(F)cc2)cc1 the results were LMNA splice mod 4%[46 µM].
